LAP4-GFP MLPCN – modulators of TOR pathway LAP4-GFP in S. cerevisiae. S. cerevisiae LAP4-GFP multiplex, flow cytometry GFP, 3 h; median GFP as percent of DMSO wells. GFP response vs DMSO, % at 10 µM. AID 2023. 320,000 tested, 0.34% active;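 active means GFP response vs DMSO above a set limit, about the screen mean plus 3 SD, cut at about 150% in these data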
MEP2-GFP yeast – alters MEP2-GFP fluorescence in TOR pathway yeast screen; GFP response vs DMSO, % at 10 µM; 330,000 tested, 0.51% active; S. cerevisiae MEP2-GFP strain, flow cytometry GFP, 3 h; 100% = DMSO control level;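 active means GFP response versus DMSO above a set limit, roughly screen mean plus 3 SD, cut at about 180% in these data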;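 further: median GFP fluorescence of the barcode-gated MEP2-GFP cells per well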
RPL19A TOR yeast – alters RPL19A-GFP fluorescence in TOR pathway yeast screen; S. cerevisiae RPL19A-GFP strain, flow cytometry, 3 h; hits give low values; percent response vs DMSO, % at 10 µM; 330,000 tested, 0.3% active; AID 2025;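 active means percent response vs DMSO below 50%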;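 further: median channel GFP fluorescence of the barcoded RPL19A-GFP strain; ratio of sample median GFP to plate DMSO average so 100% = DMSO; lower means less RPL19A-GFP as with rapamycin TOR inhibition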
AGP1 TOR yeast – alters AGP1-GFP fluorescence in TOR pathway yeast screen. S. cerevisiae AGP1-GFP multiplex flow cytometry, 3 h; GFP as percent of DMSO wells. GFP response vs DMSO, % at 10 µM. 320,000 tested, 0.02% active;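 active means GFP response relative to DMSO above a set limit, near screen average plus 3 SD, cut at about 150% in these data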;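 further: median GFP channel fluorescence of the gated AGP1 strain per well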
CIT2-GFP yeast – yeast TOR pathway CIT2-GFP modulation; S. cerevisiae CIT2-GFP strain, flow cytometry, 3 h; 100 means same as DMSO wells; GFP response vs DMSO, % at 10 µM; 320,000 tested, 0.065% active;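 active means GFP response relative to DMSO above a set limit, near the screen mean plus 3 SD, cut at about 150% in these data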;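 further: ratio of well median GFP fluorescence to mean of DMSO wells on the plate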
LAP4-GFP pick2 – second confirmation of modulators of TOR reporter LAP4-GFP in yeast; shares compounds with LAP4-GFP MLPCN; GFP response vs DMSO, % at 10 µM; AID 2621; 590 tested, 20% active; S. cerevisiae LAP4-GFP strain, flow cytometry GFP, 3 h;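 active means GFP signal as percent of the solvent control above about 150%, meaning raised reporter expression, limit read from the data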;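 further: ratio of well median GFP fluorescence to plate DMSO mean so 100% = DMSO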
MEP2-GFP pick2 – reconfirmed MEP2-GFP TOR pathway modulator in yeast. shares compounds with LAP4-GFP MLPCN. S. cerevisiae MEP2-GFP strain, flow cytometry GFP, 3 h. GFP response vs DMSO, % at 10 µM. 590 tested, 10% active. AID 2622;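 active means GFP signal above 150% of the solvent control wells, that is a rise of more than half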;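 further: median channel GFP fluorescence of all gated yeast cells per well; ratio of median GFP to plate DMSO average so 100% = DMSO level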
RPL19A-GFP pick2 – reconfirmed modulator of RPL19A-GFP TOR reporter in yeast; shares compounds with LAP4-GFP MLPCN; S. cerevisiae RPL19A-GFP strain, flow cytometry GFP, 3 h; hits give low values; 100% means same as DMSO wells; GFP response vs DMSO, % at 10 µM; 590 tested, 3% active;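 active means under 65% GFP response relative to DMSO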;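 further: median GFP channel fluorescence per well over the all cells gate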
CIT2 GFP CP2 – reconfirmed modulator of CIT2-GFP TOR reporter in yeast | shares compounds with LAP4-GFP MLPCN | S. cerevisiae CIT2-GFP strain, flow cytometry GFP, 3 h; DMSO control wells read 100% | GFP response vs DMSO, % at 10 µM | 590 tested, 8% active | AID 2624;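 active means GFP response vs DMSO above about 150%, limit read from the data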;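 further: median green fluorescence per well over all gated yeast cells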
AGP1-GFP pick2 – yeast AGP1-GFP TOR reporter modulation, second cherry pick; percent response vs DMSO, % at 10 µM; AID 2643; 590 tested, under 10 active; shares compounds with LAP4-GFP MLPCN; S. cerevisiae AGP1-GFP strain, flow cytometry GFP, 3 h;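 active means over 150 percent of DMSO response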;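 further: median GFP channel fluorescence over all cells without mother daughter split; sample median GFP divided by mean DMSO control so 100% equals DMSO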
Yeast autofluor – yeast s288c autofluorescence artifact, counter-screen; AID 2757; fluorescence change (kMESF span) at 33 µM; shares compounds with LAP4-GFP MLPCN; S. cerevisiae s288c, 520 nm autofluorescence, flow cytometry, 3 h; hits give high values; zero means same as solvent-only cells; 610 tested, under 10 active;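 active means fluorescence span over the dose series, or activity score, above about 33, limit read from the data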
Yeast autofl DR – counter-screen for autofluorescence of TOR hits in yeast s288c. shares compounds with LAP4-GFP MLPCN. S. cerevisiae s288c parental, compound autofluorescence, flow cytometry, 3 h. fluorescence change (span) at 33 µM. 110 tested, under 10 active. AID 488829;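 active means fluorescence change span, or the activity score built from it, above 25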
TORC1 bypass – wildtype yeast growth loss with TORC1 bypass cells unaffected. shares compounds with LAP4-GFP MLPCN. S. cerevisiae BY4741 spot growth rating, 48-72 h; hits give low values. growth rating (0-3) at 30 µM. 120 tested, under 10 active. AID 504456;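 active means growth rating at most 1 for wild type yeast while the TORC1 bypass strain still grows fully, rated 3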
The depositor's hits bear a star. Compounds with a hit are over-represented: about 0.89% of the library has one in this group of screens.

For O=c1/c(=C/c2cccc3ccccc23)sc2ncnn12 the results were LAP4-GFP MLPCN 155*, MEP2-GFP yeast 91, RPL19A TOR yeast 106, AGP1 TOR yeast 81, CIT2-GFP yeast 107, Yeast autofluor 0.81, Yeast autofl DR 0.49 and TORC1 bypass 3.
For Cc1ccc(NC(=O)c2ccc(Cl)c(N3C(=O)C=CC3=O)c2)cc1 the results were LAP4-GFP MLPCN 129, MEP2-GFP yeast 95, RPL19A TOR yeast 50*, AGP1 TOR yeast 61, CIT2-GFP yeast 69, Yeast autofluor 1.4, Yeast autofl DR 1.3 and TORC1 bypass 3.
Screening CN1/C(=C\C(=O)c2ccco2)C(C)(C)c2ccccc21 returned LAP4-GFP MLPCN 180*, MEP2-GFP yeast 102, RPL19A TOR yeast 81, AGP1 TOR yeast 92, CIT2-GFP yeast 96, LAP4-GFP pick2 104, MEP2-GFP pick2 105, RPL19A-GFP pick2 102, CIT2 GFP CP2 107 and AGP1-GFP pick2 97.
For COc1ccc(NC(=S)N2CCN(C(=O)c3ccco3)CC2)cc1OC the results were LAP4-GFP MLPCN 91, MEP2-GFP yeast 103, RPL19A TOR yeast 107, AGP1 TOR yeast 93 and CIT2-GFP yeast 99.
For CCCOc1ccc(C(=O)NNC(=S)NC(=O)CC)cc1 the results were LAP4-GFP MLPCN 259*, MEP2-GFP yeast 107, RPL19A TOR yeast 89, AGP1 TOR yeast 87, CIT2-GFP yeast 81, Yeast autofluor 1.4, Yeast autofl DR 0.93 and TORC1 bypass 3.
`Cc1cc(NC(=O)CCS(=O)(=O)c2nc(-c3ccccc3)cc(C(F)(F)F)n2)no1` gave LAP4-GFP MLPCN 111, MEP2-GFP yeast 104, RPL19A TOR yeast 100, AGP1 TOR yeast 113 and CIT2-GFP yeast 99.
For Cc1ccc(C(=O)/C=C\C(=O)c2ccc(C)cc2)cc1 the results were LAP4-GFP MLPCN 168*, MEP2-GFP yeast 89, RPL19A TOR yeast 97, AGP1 TOR yeast 84, CIT2-GFP yeast 67, LAP4-GFP pick2 120, MEP2-GFP pick2 113, RPL19A-GFP pick2 102, CIT2 GFP CP2 136 and AGP1-GFP pick2 99.
Screening Cc1cccc(NC(=O)Cc2ccc(-c3ccccc3)cc2)n1 returned LAP4-GFP MLPCN 100, MEP2-GFP yeast 96, RPL19A TOR yeast 101, AGP1 TOR yeast 96 and CIT2-GFP yeast 81.
`CCOC(=O)C1C(c2ccc(C(=O)O)cc2)NC(=O)NC1(O)C(F)(F)F` (configuration not stated) gave LAP4-GFP MLPCN 92, MEP2-GFP yeast 100, RPL19A TOR yeast 106, AGP1 TOR yeast 103 and CIT2-GFP yeast 98.

Screening data (PubChem)
